Unmarked numbers belong to inactive results. Inconclusive results are not listed. Active and inactive are the calls of the source. Calls come from the whole dose curve; as a rule, active = well fitted curve in the direction sought with a large enough effect in the repeat runs; inconclusive = weak or mixed curves; inactive = no such curve, though single readings can be large; an effect the other way counts as inactive or inconclusive.

18 compounds from PubChem BioAssay (Tox21) can be followed below.

The nature of assay [1]: Human pregnane X receptor (PXR) small molecule agonists, qHTS cell viability counter screen (AID 1346977). Note: nearly all actives have a fitted effect of over 50% in size. Note: potency is the fitted concentration of half-maximal effect. The gist of the method: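 After a 5hr pre-incubation, PXR-Luc HepG2 cells received compounds plus positive control in DMSO and were kept 24hr at 37C. Cell viability was quantified by fluorescence from CellTiter-Fluor added for the final hour.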
For orientation: In qHTS, concentration-response curves come from the screen itself.

A short description of assay [2]: Caspase-3/7 induction in HepG2 cells by small molecules, qHTS assay (AID 1346978). Note: nearly all actives have a fitted effect of over 15% in size. Note: potency is the fitted concentration of half-maximal effect. In outline:
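Wild-type HepG2 cells (2,000/well) were settled 5 h at 37 C, 5% CO2, then exposed to compounds in DMSO for 17 h. Caspase-3/7 activity was read by luminescence 30 min after adding Caspase-Glo 3/7 reagent at room temperature.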

Assay [3] in a line: Caspase-3/7 induction in CHO-K1 cells by small molecules, qHTS cell viability counter screen (AID 1346979). Note: nearly all actives have a fitted effect of over 35% in size. Note: potency is the fitted concentration of half-maximal effect. In outline:
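Multiplexed with Caspase-Glo 3/7 in CHO-K1 cells, this counter screen added CellTiter-Fluor after 16hr of compound exposure and recorded fluorescence 1hr later.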

Assay [4] is described as follows: Caspase-3/7 induction in CHO-K1 cells by small molecules, qHTS assay (AID 1346980). Note: nearly all actives have a fitted effect of over 15% in size. Note: potency is the fitted concentration of half-maximal effect. The gist of the method:
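Wild-type cells were seeded at 1,500 per well and settled 5 hr at 37 C, 5% CO2, then exposed to DMSO-dissolved compounds for 17 hr. Caspase-Glo 3/7 reagent was added, and luminescence was read after 30min at room temperature.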

The nature of assay [5]: Caspase-3/7 induction in HepG2 cells by small molecules, qHTS cell viability counter screen (AID 1346981). For activity change, negative = cytotoxicity: series mostly up to about 92 µM. Note: nearly all actives have a fitted effect of over 30% in size. Note: potency is the fitted concentration of half-maximal effect. In outline: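 Wild-type HepG2 cells, 2,000/well, settled 5 hr at 37 C, 5% CO2 before compound addition. Viability read by CellTiter-Fluor fluorescence, reagent added after 16 hr compound exposure, then 1 hr at 37C, in the same wells as the caspase read.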
Assay [6] addresses Nuclear receptor subfamily 1 group I member 2 (Rattus norvegicus) (UniProt Q9R1A7). Description: Rat pregnane X receptor (rPXR) activation by small molecules, qHTS assay (AID 1346983). Note: nearly all actives have a fitted effect of over 20% in size. Conditions: rPXR luciferase reporter cells, One-Glo luminescence, 24 h; max activation: active compounds read high. In outline:
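Cell-based rPXR luciferase reporter assay, 2,000 cells per well, rested 5hr at 37 C before compound addition in DMSO, then 24 hr at 37 C. One-Glo reagent was added and luminescence read after 30 min at room temperature.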

The target in assay [7] is Nuclear receptor subfamily 1 group I member 2 (Homo sapiens) (UniProt O75469). In words: CYP3A4 induction through human pregnane X receptor (PXR) by small molecules, qHTS assay (AID 1346984). Note: nearly all actives have a fitted effect of over 40% in size. In outline: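 DPX-2 HepG2 cells carrying a PXR response element and CYP3A4-promoter luciferase construct, treated with compounds 24 hr at 37C. Then P450-Glo CYP3A4 Luciferin-IPA substrate (3uM final) for 3 hr at 37C, One-Glo added, luminescence read.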

The target is the same in assay [8]. Description: Human pregnane X receptor (PXR) activation by small molecules, qHTS assay (AID 1346985). Note: nearly all actives have a fitted effect of over 40% in size. In outline: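 DPX-2 cells (HepG2 co-transfected with a PXR response element and a CYP3A4-promoter luciferase construct) were seeded at 2,000 per well, rested 5 hr at 37C, then exposed to DMSO-dissolved compounds for 24 hr. Activation was read as luciferase luminescence.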

For assay [9], the target named is Cytochrome P450 2D6 (Homo sapiens) (UniProt P10635). In words: Cytochrome P450 Family 2 Subfamily D Member 6 (CYP2D6) small molecule antagonists: luciferase reporter qHTS assay (AID 1671196). Note: nearly all actives have a fitted effect of over 50% in size. Note: potency is the fitted concentration of half-maximal effect. In outline: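 Cell-free P450-Glo system: CYP2D6 with proluciferin substrate was pre-incubated with compound for 10 min, then reacted with NADPH regeneration for 1 h at room temperature. Luciferin product was detected after 20 min, and data were reported as relative luminescence units.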
For orientation: A reporter such as luciferase makes a cellular process visible.

Assay [10] addresses Nuclear receptor subfamily 1 group I member 2 (Homo sapiens) (UniProt O75469). In words: Human pregnane X receptor (PXR) small molecule agonists, qHTS assay (AID 1346982). Note: nearly all actives have a fitted effect of over 35% in size. Note: potency is the fitted concentration of half-maximal effect. The gist of the method: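 PXR-Luc HepG2 reporter cells (CYP3A4-driven luciferase) in 5% charcoal-stripped FBS medium, plated 5 h before compound addition, then treated 24 h at 37C. Luciferase read by ONE-Glo luminescence after 30 min at room temperature.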
% is set by controls: 0 for no effect and ±100 for the full control effect.

Sequence of Nuclear receptor subfamily 1 group I member 2 (Homo sapiens) (O75469 whole entry, looked up): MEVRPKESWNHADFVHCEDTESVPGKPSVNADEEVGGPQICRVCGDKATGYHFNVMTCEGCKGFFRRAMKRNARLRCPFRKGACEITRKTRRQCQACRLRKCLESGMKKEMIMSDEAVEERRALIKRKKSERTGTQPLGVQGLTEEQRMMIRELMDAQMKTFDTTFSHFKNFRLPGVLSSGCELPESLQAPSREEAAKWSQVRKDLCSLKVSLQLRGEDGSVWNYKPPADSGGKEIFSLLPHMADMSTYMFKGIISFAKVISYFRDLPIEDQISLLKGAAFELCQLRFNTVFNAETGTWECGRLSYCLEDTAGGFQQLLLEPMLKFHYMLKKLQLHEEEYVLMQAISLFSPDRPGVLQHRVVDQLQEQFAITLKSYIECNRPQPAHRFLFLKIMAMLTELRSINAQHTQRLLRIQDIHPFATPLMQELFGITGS
Sequence of Cytochrome P450 2D6 (Homo sapiens) (P10635 whole entry, looked up): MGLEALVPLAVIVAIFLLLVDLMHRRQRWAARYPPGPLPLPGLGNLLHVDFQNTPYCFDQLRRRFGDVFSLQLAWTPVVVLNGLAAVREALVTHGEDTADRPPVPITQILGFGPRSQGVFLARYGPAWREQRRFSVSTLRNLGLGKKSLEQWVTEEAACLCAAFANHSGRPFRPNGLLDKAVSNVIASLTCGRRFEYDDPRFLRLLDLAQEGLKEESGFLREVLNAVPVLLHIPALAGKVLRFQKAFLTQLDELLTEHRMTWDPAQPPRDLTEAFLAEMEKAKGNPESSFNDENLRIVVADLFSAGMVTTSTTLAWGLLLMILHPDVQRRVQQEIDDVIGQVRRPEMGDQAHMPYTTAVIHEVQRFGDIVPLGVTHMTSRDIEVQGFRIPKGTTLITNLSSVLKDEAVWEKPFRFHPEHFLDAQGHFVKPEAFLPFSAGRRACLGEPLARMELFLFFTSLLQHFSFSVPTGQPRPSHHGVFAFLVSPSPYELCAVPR
Sequence of Nuclear receptor subfamily 1 group I member 2 (Rattus norvegicus) (Q9R1A7 whole entry, looked up): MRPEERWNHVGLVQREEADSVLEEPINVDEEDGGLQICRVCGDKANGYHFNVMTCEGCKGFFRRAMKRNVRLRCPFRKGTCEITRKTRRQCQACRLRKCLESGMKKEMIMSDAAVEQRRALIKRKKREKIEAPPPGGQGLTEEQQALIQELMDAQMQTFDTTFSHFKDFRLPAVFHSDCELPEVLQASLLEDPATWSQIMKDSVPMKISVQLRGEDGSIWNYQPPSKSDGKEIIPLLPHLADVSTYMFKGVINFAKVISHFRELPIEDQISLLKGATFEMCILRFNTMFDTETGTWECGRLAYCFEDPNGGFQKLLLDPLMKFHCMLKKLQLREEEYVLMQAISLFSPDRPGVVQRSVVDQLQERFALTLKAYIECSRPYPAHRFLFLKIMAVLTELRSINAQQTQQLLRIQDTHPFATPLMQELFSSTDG

Regarding `CCCCC(CC)CN=C(N)NC(N)=NCCCCCCN=C(N)NC(N)=NCC(CC)CCCC` (centres undefined), the Potency in assay [1] was 16.8 µM (active); in assay [3], 16.8 µM (active); in assay [5], 26.6 µM (active); in [9], 1.23 µM (active). Besides, the Potency result in assay [2], in assay [4], in assay [7] and in assay [8] was “inactive” in each case. Further, in assay [6], the max activation was -27.3%.

As to `CCc1cc(Cc2cc(CC)cc(C(C)(C)C)c2O)c(O)c(C(C)(C)C)c1`, the Potency in assay [1] was 30.6 µM (active); in assay [2], 68.6 µM (active); in [3], 38.6 µM (active); in assay [4], 54.5 µM (active); in assay [5] it was 54.5 µM (active); in [10] it was 0.686 µM (active). Further, the Potency result in assay [9] is “inactive”.

Turning to `N=C1C=CC(=C(c2ccc(N)cc2)c2ccc(N)cc2)C=C1`, the Potency is 8.63 µM (active) in assay [1], 12.2 µM (active) in assay [3], 13.7 µM (active) in assay [5] and 6.33 µM (active) in [9]. For the same compound, the Potency entry in [2], in [4] and in assay [10] was “inactive” throughout.

`Cc1cc(O)c(Cl)c(C)c1Cl`: the Potency entry in assay [1], in [2], in [3], in assay [4], in assay [5] and in assay [10] was “inactive” throughout. Also, the Potency entry in [9] was “inactive”.

For `C=CC(=O)OCCn1c(=O)n(CCOC(=O)C=C)c(=O)n(CCOC(=O)C=C)c1=O`, the Potency in assay [1] was 27.3 µM (active); in assay [2] it was 24.3 µM (active); in [3], 4.33 µM (active); in assay [4], 2.43 µM (active); in [5] it was 27.3 µM (active); in [10] it was 8.63 µM (active). In addition, the Potency result in [9] was “inactive”.

Take `C1CCCC1`: the Potency result in assay [1], in [2], in assay [3], in [4], in [5] and in [10] was “inactive” each time. The Potency in [9] was 34.8 µM (active).

Turning to `CC(NN)c1ccccc1` (centres undefined), the activity change, negative = cytotoxicity is 0.166% [at 19 µM] in [1], 6.27% [at 19 µM] in assay [3] and 2.61% [at 19 µM] in assay [5]. In assay [2], the caspase activation was -0.345% [at 19 µM]. In assay [4], the caspase-3/7 activation was 2.13% [at 19 µM]. Also, the activation in assay [10] is 7.91% [at 19 µM]. Besides, in assay [9], the Potency was 15.1 µM (active).

For `C[C@]12CCC(=O)C=C1CC[C@@H]1[C@@H]2[C@@H](O)C[C@@]2(C)[C@H]1CC[C@]2(O)C(=O)COC(=O)CCC(=O)O`, the Potency entry in assay [1], in [2], in [3], in [4], in assay [5] and in [10] was “inactive” throughout. The Potency result in assay [9] was “inactive”.

As for `CSc1ccc(/C=C2/C(C)=C(CC(=O)O)c3cc(F)ccc32)cc1`, the Potency result in assay [1], in assay [2], in assay [3], in assay [4], in assay [5] and in assay [10] was “inactive” in each case. In addition, the Potency entry in assay [9] is “inactive”.

In the case of `C[n+]1cc2c3c(ccc2c2ccc4cc5c(cc4c21)OCO5)OCO3`, the Potency in assay [1] was 2.91 µM (active); in [2] it was 3.66 µM (active); in assay [3] it was 1.03 µM (active); in [4], 1.3 µM (active); in [5], 5.17 µM (active); in [9] it was 6.74 µM (active). The activation in assay [10] is -46.6% [at 19 µM].

Consider `CCCCCCCC(=O)[O-].CCCCCCCC(=O)[O-].[Zn+2]`, for which the Potency entry in assay [1], in assay [2], in assay [3], in assay [4], in assay [5] and in [10] was “inactive” in each case. Also, in [9], the Potency result was “inactive”.

In the case of `CC(C)(C)C(=O)OCOC(=O)C1N2C(=O)CC2S(=O)(=O)C1(C)C` (centres undefined), the Potency entry in assay [1], in assay [2], in [3], in assay [4], in [5] and in [10] was “inactive” each time. In addition, in assay [9], the Potency entry was “inactive”.

Take `O=C1CCCc2c1cc1ccc3cccc4ccc2c1c34`: the Potency entry in [1], in assay [2], in [3], in assay [4], in assay [5] and in [9] was “inactive” in each case. For the same compound, the Potency in assay [10] was 17.4 µM (active).

Take `O=[N+]([O-])c1cc(Cl)c(Cl)c(Cl)c1Cl`: the Potency entry in [1], in assay [2], in [4], in assay [5] and in [9] was “inactive” throughout. The Potency in [3] and in assay [10] was 60.9 µM (active) in each case.

On to `CN(C)[C@@H]1C(=O)C(C(N)=O)=C(O)[C@@]2(O)C(=O)C3=C(O)c4c(O)ccc(Cl)c4[C@@H](O)[C@H]3C[C@@H]12`, for which the Potency result in assay [1], in [2], in assay [3], in assay [4], in assay [5] and in [7] was “inactive” throughout. The Potency result in [9] is “inactive”. In assay [6], the max activation was -0.517%.

`Oc1cc2ccccc2c2ccccc12`: the Potency in assay [1] was 13.7 µM (active); in [3] it was 15.4 µM (active); in [5], 13.7 µM (active); in assay [9], 2.24 µM (active). Besides, the Potency entry in assay [2], in [4] and in assay [10] was “inactive” each time.

On to `C=C(C)C(=O)OCC[N+](C)(C)C`, for which the Potency result in assay [1], in [2], in assay [4], in assay [5], in assay [10] and in assay [9] was “inactive” throughout. Besides, in assay [3], the Potency was 68.3 µM (active).

On to `Nc1c(Cl)cc(Cl)cc1Cl`, for which the Potency entry in assay [1], in [2], in assay [3], in [4], in [5] and in assay [10] was “inactive” each time. Besides, the Potency result in assay [9] was “inactive”.
